Paper PMC7819943, “Rice protein-binding microarrays: a tool to detect cis-acting elements near promoter regions in rice”
Whole data set: some 68,000 sequences, median “fluorescence intensity (a.u.)” near 9,100, cut for the highest 2% near 16,000. Many of the other results were omitted from the sample, so the highest values are more common in it than they were.

Molecular target: OsWRKY34 (Oryza sativa, UniProt Q0JBA9 1-250)
Assay: protein-binding microarray (RPBM); PBS, 2% BSA, 51.3 ng/ul salmon testes DNA, 50 uM zinc acetate, 200 nM TF, 25 C, 1 h; high values mean tight binding
Settings: protein: recombinant; tags: N-terminal polyhistidine and DsRed monomer fusion (pET32a); label: CyDye5-dUTP incorporated in the synthesized complementary strand; 3' TTTTT single-stranded linker to array surface; dsDNA, one strand shown
Method in brief: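 For the binding signal, per-feature fluorescence intensity was read in arbitrary units on an Axon 4000B scanner. Before scanning, a 2% BSA-blocked custom Agilent array made double-stranded with Cy5-dUTP was washed after 1 h at 25 °C with 200 nM protein and 50 µM zinc acetate. The proteins were Ni–NTA-purified transcription factors with N-terminal polyhistidine and DsRed fusions, expressed in E. coli BL21-CodonPlus.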

OsWRKY34, sequence (Q0JBA9 entry or part of it): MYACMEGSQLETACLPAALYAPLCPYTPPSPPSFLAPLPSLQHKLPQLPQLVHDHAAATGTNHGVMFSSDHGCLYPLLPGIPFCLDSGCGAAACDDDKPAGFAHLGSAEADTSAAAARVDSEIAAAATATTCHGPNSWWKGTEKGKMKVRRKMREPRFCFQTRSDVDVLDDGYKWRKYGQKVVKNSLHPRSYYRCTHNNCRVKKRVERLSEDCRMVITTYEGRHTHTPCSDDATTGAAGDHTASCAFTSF

Row | Sequence | binding signal
1 | ATACAATCTACTTGAATCGTTTTTTCTTTACTTTTCAGTTCGGAGTCACCTAGTGCAG | 9840 fluorescence intensity (a.u.)
2 | TTTTGAGTGCTTTTATTTCTTTATTTCTTTATTTCTTTATCGGAGTCACCTAGTGCAG | 9320 fluorescence intensity (a.u.)
3 | TTTTGTCCTTCAACCTGTTGAAGTTGTTTTCAGTTGTTCACGGAGTCACCTAGTGCAG | 11600 fluorescence intensity (a.u.)
4 | TACTTGCACTTTACTATATTCTTGCTGTTACGCACCACATCGGAGTCACCTAGTGCAG | 14600 fluorescence intensity (a.u.)
5 | CTCTCCCGGTCGCGCCGCCATCTCCTCTCCCAATCGCGCGCGGAGTCACCTAGTGCAG | 8860 fluorescence intensity (a.u.)
6 | TTTTTTAATAGATGACGCCGTTGACCTTTTCTCACATGTTCGGAGTCACCTAGTGCAG | 15100 fluorescence intensity (a.u.)
7 | ATGGTTCGATTATTGGTGGAGTTCTCTCTCGGTTTCTCCGCGGAGTCACCTAGTGCAG | 10600 fluorescence intensity (a.u.)
8 | TTTGGTAAGATTTGAACGGTTGGTTGTATAGGTCATTGACCGGAGTCACCTAGTGCAG | 16900 fluorescence intensity (a.u.)
9 | TTGTTGGGTGGGGACGTGGGGTGGGGTTCATGGAGTGGTTCGGAGTCACCTAGTGCAG | 24800 fluorescence intensity (a.u.)
10 | CGCATATATATCTCTCTTTGCATCTGTACTCATCGAATCTCGGAGTCACCTAGTGCAG | 8640 fluorescence intensity (a.u.)
11 | CCTTTTGTCAGTCTAGCCAAAGATCTAGGATCTTCAACACCGGAGTCACCTAGTGCAG | 8100 fluorescence intensity (a.u.)
12 | ACGTGTTTGACCATTCGTTTTATTCAAATCATTTAAGTAACGGAGTCACCTAGTGCAG | 9230 fluorescence intensity (a.u.)
13 | GAGGGGAGGAAGAAGAGGTGGGTGAGAATGACACGTGGGGCGGAGTCACCTAGTGCAG | 10600 fluorescence intensity (a.u.)
14 | TGGTCTTGCTGGTTGCTGCGTATTTGGCTGTATTGGTTATCGGAGTCACCTAGTGCAG | 8380 fluorescence intensity (a.u.)
15 | AACACTCACATCAAGTCATCAACCGACCTTGTCAAGTCAACGGAGTCACCTAGTGCAG | 10600 fluorescence intensity (a.u.)
16 | TAGATTCTCTTTCTATTTTCTTTCCACTTAGCTTAGATATCGGAGTCACCTAGTGCAG | 9100 fluorescence intensity (a.u.)
17 | ATCAAGCCGAATAGTGCTGACATCTTCATTCTGGTTTTTTCGGAGTCACCTAGTGCAG | 9510 fluorescence intensity (a.u.)
18 | GCAGCAGGGAGGTGGGGCGCAGGAGGAAGAAGAAGAGGGACGGAGTCACCTAGTGCAG | 13300 fluorescence intensity (a.u.)
19 | AGGTGGAGGTGGGGAGGATGCGGGAGAGGGAGGTGATGATCGGAGTCACCTAGTGCAG | 14000 fluorescence intensity (a.u.)
20 | AGTTTTTTCCTTTTAATCTCCGACTTCACCGGGTTTTTTCCGGAGTCACCTAGTGCAG | 8260 fluorescence intensity (a.u.)
21 | CACCTGCCTCCTCCTACCACCAGCCGCCGCCGACGACTAACGGAGTCACCTAGTGCAG | 8550 fluorescence intensity (a.u.)
22 | TTGTGTGTGCGTTTGTGATTGCGTCGGTCGGTTTCAGTTCCGGAGTCACCTAGTGCAG | 17500 fluorescence intensity (a.u.)
23 | CGAGCTGCTGATGGCCCCTATGCCACATCTACTATGCATGCGGAGTCACCTAGTGCAG | 17100 fluorescence intensity (a.u.)
24 | CTGCACATGATTTCAATCTACTATGGACATTCTCACTCTCCGGAGTCACCTAGTGCAG | 12100 fluorescence intensity (a.u.)
